Consider 40 sequences from the OligoGym collection.
Note: reference of the scale not given here.

The first experiment addresses EIF1. The experiment in a line: pooled miR-30 sensor sort-seq; sequence = guide strand. To be noted: shRNA.
TTGGACAGTAGTAAGGGTCTTC came in with a sensor-assay potency score (higher = more potent) of 0.328.

Sequence TTTATCGTAATCATCAGCGATC gave a sensor-assay potency score (higher = more potent) of -0.622.

Turning to TTATATGGATATAATCCTCAGT, the sensor-assay potency score (higher = more potent) was -0.502.

TTACTTGCATCAGCAAAGGGGT had a sensor-assay potency score (higher = more potent) of -1.07.

TCAATTACAGTACCATTGCAGG came in with a sensor-assay potency score (higher = more potent) of -1.4.

Sequence TGTAGCTGAATTACTTCTCCAT had a sensor-assay potency score (higher = more potent) of 0.149.

On to AAACTTTTTCTTAAACGCCTTC, for which the sensor-assay potency score (higher = more potent) is -0.311.

The next experiment deals with EIF2B2. Described as above. To be noted: shRNA.
As for TAACACACTACTGAACCAGAAA, the sensor-assay potency score (higher = more potent) is -0.956.

The sequence TTGACTCTTGACATAACGGCAA yielded a sensor-assay potency score (higher = more potent) of -0.00739.

Sequence TGACTCTTGACATAACGGCAAA yielded a sensor-assay potency score (higher = more potent) of -1.53.

ATAATCTTGAGCACTCTCCGCA showed a sensor-assay potency score (higher = more potent) of 0.402.

Sequence TAATCTTGAGCACTCTCCGCAC had a sensor-assay potency score (higher = more potent) of -0.531.

Consider TATGAAATGAGTCTTCTTCATT, for which the sensor-assay potency score (higher = more potent) is -1.13.

TTATGTTTAACACACTACTGAA returned a sensor-assay potency score (higher = more potent) of -0.666.

Take ATCCTCTCTGACAACTCCGAGC: the sensor-assay potency score (higher = more potent) was -1.34.

For TCTCTGACAACTCCGAGCCCTT, the sensor-assay potency score (higher = more potent) was -1.5.

On to TTTAACACACTACTGAACCAGA, for which the sensor-assay potency score (higher = more potent) was -0.372.

In turn, TATGTTTAACACACTACTGAAC returned a sensor-assay potency score (higher = more potent) of -1.15.

As to TAGAGTTCACTCATCAGGCGGT, the sensor-assay potency score (higher = more potent) was determined as 0.258.

Another experiment has as its target EIF3K. The experiment is described as above. To be noted: shRNA.
TATACCTTCCAAGAGGTCCATG: the sensor-assay potency score (higher = more potent) is -1.12.

For TTGCACAGGGTGAAGTCTGTGT, the sensor-assay potency score (higher = more potent) was -0.115.

TGATGCTGGACACACTGTCAAA gave a sensor-assay potency score (higher = more potent) of -1.61.

On to TTCTCCACAATGTTCTTGGGTT, for which the sensor-assay potency score (higher = more potent) was -0.486.

For TTCTTGATGTGCCTGGTCGATC, the sensor-assay potency score (higher = more potent) is -1.05.

With TTGGCTACAGATGAAGATCTGC, the sensor-assay potency score (higher = more potent) was found to be 0.0721.

Turning to TACAGATGAAGATCTGCCCCGA, the sensor-assay potency score (higher = more potent) was determined as 0.0464.

Sequence TACCCTTGAGCAACTTGCCCAC had a sensor-assay potency score (higher = more potent) of -0.487.

In turn, ATCTTCTCCACAATGTTCTTGG displayed a sensor-assay potency score (higher = more potent) of -0.584.

Sequence TAAACTTTCGGACAGAGTCTTC showed a sensor-assay potency score (higher = more potent) of -0.691.

As for TTGATGTGCCTGGTCGATCATG, the sensor-assay potency score (higher = more potent) was -1.46.

For TATTTGCTCATCCACACCTTTA, the sensor-assay potency score (higher = more potent) is -1.23.

Another experiment addresses EIF3M. The description is as above. To be noted: shRNA.
The sequence TTGTCCTCTGTGTAACTTCCGA yielded a sensor-assay potency score (higher = more potent) of -0.798.

Take TACAGGAGTATTCTTATCCATC: the sensor-assay potency score (higher = more potent) was -1.23.

AACATCTTTATCATCCTCCTTC yielded a sensor-assay potency score (higher = more potent) of 0.329.

Sequence TTTTCTAACTTGATCCAGCTCA registered a sensor-assay potency score (higher = more potent) of -0.0518.

Take TGAAGCAGCATCACTCTTCTTA: the sensor-assay potency score (higher = more potent) was 0.0165.

The sequence TTCAACATCTTTATCATCCTCC registered a sensor-assay potency score (higher = more potent) of 0.759.

With TAAAGTAGTCTTAAAAGGGTGT, the sensor-assay potency score (higher = more potent) amounted to 0.205.

As to ATCTTCTTCACTGATGTCGATG, the sensor-assay potency score (higher = more potent) is -1.42.

Regarding TTGCTTAACAACTGCAGTCTCA, the sensor-assay potency score (higher = more potent) was -0.8.
